Measured values from PubChem BioAssay (NCATS).
Values without a mark were called inactive. Results filed as inconclusive are left out. A call without a number means that no potency is given here. Activity calls are given as the source filed them. Unless noted, calls follow the shape of the full dose curve.

Experiments:
[1] = Validation screen for inhibitors of Lassa infection (AID 463096); also: potency is read from the fitted curve at half-maximal effect
[2] = Inducers of the Endoplasmic Reticulum Stress Response (ERSR) in human glioma: Validation (AID 504836; active = well fitted curve in the direction sought with a large enough effect)
Procedure, shortened: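 Stably transfected U87-MG glioma cells carrying a GRP78-based luciferase sensor; 16 h compound incubation. Luminescence end-point read 10 min after Bright-Glo addition at room temperature.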

[3] = qHTS for Inhibitors of the Functional Ribonucleoprotein Complex (vRNP) of Lassa (LASV) Arenavirus: LASV Primary Screen - GLuc reporter signal (AID 1347082; calls by dose curve; tested in HEK293 reporter line; also: series mostly up to about 57 µM; nearly all actives have a fitted effect of over 60% in size)
[4] = qHTS for Inhibitors of the Functional Ribonucleoprotein Complex (vRNP) of Lassa (LASV) Arenavirus: Viability assay - alamar blue signal for LASV Primary Screen (AID 1347083; calls by dose curve; tested in HEK293 reporter line; also: series mostly up to about 57 µM; nearly all actives have a fitted effect of over 80% in size)
[5] = qHTS for Inhibitors of the Functional Ribonucleoprotein Complex (vRNP) of Lymphocytic Choriomeningitis Arenaviruses (LCMV): Viability assay - alamar blue signal for LCMV Primary Screen (AID 1347085; calls by dose curve; tested in HEK293 reporter line; also: series mostly up to about 57 µM; nearly all actives have a fitted effect of over 80% in size)
[6] = biological target: Nucleoprotein (Lymphocytic choriomeningitis virus (strain Armstrong)) (UniProt P09992); assay: qHTS for Inhibitors of the Functional Ribonucleoprotein Complex (vRNP) of Lymphocytic Choriomeningitis Arenaviruses (LCMV): LCMV Primary Screen - GLuc reporter signal (AID 1347086); also: series mostly up to about 57 µM; nearly all actives have a fitted effect of over 70% in size
Chain of Nucleoprotein (Lymphocytic choriomeningitis virus (strain Armstrong)) (P09992 whole entry, looked up): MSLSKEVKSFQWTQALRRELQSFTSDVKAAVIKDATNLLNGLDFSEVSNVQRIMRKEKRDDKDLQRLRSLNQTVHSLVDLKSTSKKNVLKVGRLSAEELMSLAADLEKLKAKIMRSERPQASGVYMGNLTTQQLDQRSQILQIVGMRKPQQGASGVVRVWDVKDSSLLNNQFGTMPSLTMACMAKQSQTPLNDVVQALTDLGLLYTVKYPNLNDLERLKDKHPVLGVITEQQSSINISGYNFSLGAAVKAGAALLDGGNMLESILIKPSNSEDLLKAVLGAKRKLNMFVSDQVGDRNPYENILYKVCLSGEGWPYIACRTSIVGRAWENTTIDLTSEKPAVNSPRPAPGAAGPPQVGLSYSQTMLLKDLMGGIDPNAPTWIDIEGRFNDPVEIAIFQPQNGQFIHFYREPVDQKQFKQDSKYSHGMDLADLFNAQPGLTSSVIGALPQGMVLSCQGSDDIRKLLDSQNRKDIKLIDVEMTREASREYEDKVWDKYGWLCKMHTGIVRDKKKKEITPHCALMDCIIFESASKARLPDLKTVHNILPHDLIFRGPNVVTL

Compound	Potency [1]	outcome [2]	Potency [3]	Potency [4]	Potency [5]	Potency [6]
Cc1ccc(C(=O)O[C@H](C(=O)O)[C@@H](OC(=O)c2ccc(C)cc2)C(=O)O)cc1 (tested in a mixture with another compound)	inactive	inactive	inactive	inactive	inactive	inactive
NCC(O)(CS(=O)(=O)O)c1ccc(Cl)cc1 (centres undefined)	inactive	inactive	inactive	inactive	inactive	inactive
OC[C@H]1NC[C@@H](O)[C@@H]1O	inactive	inactive	inactive	inactive	inactive	inactive
OCC1O[C@H](O)C(Cl)C(O)C1O (some centres undefined)	inactive	inactive	inactive	inactive	inactive	inactive
NC1CCN(O)C1=O (centres undefined)	inactive	inactive	inactive	inactive	inactive	inactive
CCCCCC[C@@H]([C@@H](C)O)n1cnc2c(N)ncnc21	inactive	inactive	inactive	inactive	inactive	inactive
C[C@@H](CN1CCC(Cc2ccccc2)CC1)[C@@H](O)c1ccc(O)cc1	inactive	inactive	inactive	inactive	inactive	inactive
CCCCCC(O)CCCC(=O)O (centres undefined)	inactive	inactive	inactive	inactive	inactive	inactive
O=C(/C=C/c1ccc(O)cc1)c1ccc(O)cc1O	inactive	inactive	inactive	inactive	inactive	inactive
COc1cccc(OC)c1OCCNCC1CSc2ccccc2O1 (centres undefined)	inactive	inactive	inactive	inactive	inactive	inactive
O=C(O)CC1CCCc2ccccc2C1O (centres undefined)	inactive	inactive	inactive	inactive	inactive	inactive
CCOC(=O)C12CC1/C(=N/O)c1ccccc1O2 (centres undefined)	inactive	inactive	inactive	inactive	inactive	inactive
CO/N=C(\C(=O)N[C@@H]1C(=O)N2C(C(=O)O)=C(CSc3nc(=O)c(O)nn3C)CSC12)c1csc(N)n1 (some centres undefined)	inactive	inactive	inactive	inactive	inactive	inactive
O=C(O)C1CN(CCCP(=O)(O)O)CCN1 (centres undefined)	inactive	inactive	inactive	inactive	inactive	inactive
O=C(O)/C=C/C(O)c1ccc(Cl)cc1 (centres undefined)	inactive	inactive	inactive	inactive	inactive	inactive
COc1cccc(OC)c1OCCNCC1COc2ccccc2O1 (centres undefined)	inactive	inactive	inactive	inactive	inactive	inactive
CCCCC/C=C\CC(O)/C=C/c1cccc(CC(O)CCCCO)n1 (centres undefined)	inactive	inactive	inactive	inactive	inactive	inactive

Compound	Potency [1]	outcome [2]	Potency [3]	Potency [4]	Potency [5]	Potency [6]
S=C(S)OC1CC2CC1C1CCCC21 (centres undefined)	inactive	inactive	inactive	inactive	inactive	inactive
CC1CCN(CC[C@H]2CCCN2S(=O)(=O)c2cccc(O)c2)CC1	inactive	inactive	inactive	inactive	inactive	inactive
CC(N)=NCCCC[C@@H](N)C(=O)O	inactive	inactive	inactive	inactive	inactive	inactive
CC(C)C[C@H](NC(=O)C1OC1C(=O)O)C(=O)NCCCCN=C(N)N (some centres undefined)	inactive	inactive	inactive	inactive	inactive	inactive
Cn1cc(C(F)(F)F)nc1-c1ccc(OCC(O)CNCCOc2ccc(O)c(C(N)=O)c2)cc1 (centres undefined)	inactive	inactive	inactive	inactive	inactive	inactive
NC1CONC1=O (centres undefined)	inactive	inactive	inactive	inactive	inactive	inactive
O=C(O)[C@@H]1C[C@H](C(=O)O)N1	inactive	inactive	inactive	inactive	inactive	inactive
O=C(O)C1CCCNC1 (centres undefined)	inactive	inactive	inactive	inactive	inactive	inactive
CC(C)(C)c1onc(OCP(=O)(O)O)c1CC(N)C(=O)O (centres undefined)	inactive	inactive	inactive	inactive	inactive	inactive
CCCCCCCCCCCCCCCC(=O)NCC(COP(=O)([O-])OCC[N+](C)(C)C)OCC (centres undefined)	11.2 µM (active)	inactive	inactive	inactive	inactive	inactive
CC1(C)CCC(NC(=O)[C@@H](N)CCC(=O)O)CC1	inactive	inactive	inactive	inactive	inactive	inactive
O=C(O)CCCC[C@@H]1CCSS1	inactive	inactive	inactive	inactive	inactive	inactive
CCCCCCCCCCCCCCCC(=O)OC(CC(=O)O)C[N+](C)(C)C (centres undefined)	inactive	inactive	inactive	inactive	inactive	inactive
CN1C2CCC1CC(OC(c1ccccc1)c1ccccc1)C2 (centres undefined)	10 µM (active)	inactive	inactive	inactive	inactive	inactive
CC(=O)/C(C)=N/O	inactive	inactive	inactive	inactive	inactive	inactive
CC(/C=C/c1cccc(Oc2ccc(F)cc2)c1)N(O)C(N)=O (centres undefined)	inactive	inactive	inactive	inactive	inactive	inactive
COC(=O)C1=C(C)NC(C)=C([N+](=O)[O-])C1c1ccccc1C(F)(F)F (centres undefined)	inactive	inactive	inactive	inactive	inactive	inactive
